Among the data in PubChem BioAssay (NCI) are growth values, retold here.

This is part of a sample that, as a whole, favours compounds with a hit. Of some 83,000 tested, about 20% had one in any assay.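 Cells were grown in 96-well plates and exposed to the test compound at a single concentration for 48 hours; results are reported as percent growth, with values below 10 considered active.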 Values without a mark were called inactive. The source made the active and inactive calls.

Assay in all cases: NCI-60 one-dose screen, 48 h (100 = growth as untreated, 0 = no growth, -100 = all killed)
One assay concerns NCI-H23 lung. The following applies: 10 µM unless noted.
A further assay has as its system NCI-H322M lung. The settings on record: 10 µM unless noted.
For a further assay, the system named is HOP-62 NSCLC. The following applies: 10 µM unless noted.
For another assay, the system named is NCI-H460 lung. The settings on record: 10 µM unless noted.
The next assay concerns NCI-H522 lung. The following applies: 10 µM.
The next assay deals with A549/ATCC NSCLC. The following applies: 10 µM unless noted.
Another assay deals with 786-0 renal. The settings on record: 10 µM unless noted.
A further assay deals with COLO 205 colon. The following applies: 10 µM unless noted.
The subject of a further assay is HOP-92 NSCLC. The following applies: 10 µM unless noted.

Turning to `Cc1nc2nc(C(F)(F)F)[nH]c2nc1C`, the growth was 107% with NCI-H23 lung; 110% in the assay on NCI-H322M lung; 93.2% with HOP-62 NSCLC; 111% in the assay with NCI-H460 lung; 90.1% with NCI-H522 lung; 99.7% with A549/ATCC NSCLC. Also, the growth in the assay with 786-0 renal is 93.5%; with COLO 205 colon it was 108%.
`COc1ccc(/C=N/NC(=O)c2cnn3c2NC(c2ccccc2)C3)cc1OC1CCCC1` (centres undefined): the growth in the assay with NCI-H23 lung is 98.8%; in the assay on NCI-H322M lung, 101%; with HOP-62 NSCLC it was 87.9%; in the assay with NCI-H460 lung it was 100%; in the assay on NCI-H522 lung it was 79.5%; in the assay on A549/ATCC NSCLC, 84.1%. Also, the growth in the assay with 786-0 renal is 98.4%.
For `COc1ccc(-c2csc3c2-n2cccc2C3=O)cc1O`, the growth was 11.7% in the assay with NCI-H23 lung; 17.5% in the assay on NCI-H322M lung; 31.3% in the assay on HOP-62 NSCLC; 1.57% (active) in the assay on NCI-H460 lung; -22.5% (active) in the assay with NCI-H522 lung; 11.9% in the assay on A549/ATCC NSCLC. In addition, the growth in the assay on 786-0 renal was 1.66% (active); in the assay on COLO 205 colon, 72.3%.
Turning to `Cc1ccc2nc(NC(=O)CSC(=S)N3CCN(Cc4ccccc4)CC3)sc2c1`, the growth with NCI-H23 lung was 1.13% (active); with NCI-H322M lung, -71.8% (active); with HOP-62 NSCLC, -59.1% (active); in the assay with NCI-H460 lung, -70.9% (active); with HOP-92 NSCLC it was -55.4% (active); with A549/ATCC NSCLC, 1.71% (active). The results for the growth in the assay with 786-0 renal and in the assay with COLO 205 colon were -21.1% (active) and -63.3% (active), respectively.
For `c1ccc(-c2n(Cc3ccc4ccccc4c3)c3ccccc3[n+]2Cc2ccc3ccccc3c2)cc1`, the growth with NCI-H23 lung was -20.9% (active); in the assay with NCI-H322M lung, 3.63% (active); in the assay on HOP-62 NSCLC, 4.19% (active); in the assay with NCI-H460 lung, -82.1% (active); in the assay with HOP-92 NSCLC, -40.4% (active); in the assay on A549/ATCC NSCLC, 5.14% (active). Moreover, the growth in the assay on 786-0 renal is -94.8% (active); with COLO 205 colon, -70.7% (active).
As to `CCCCCCCC/C=C\CCCCCCCCOc1cccc(CC(=O)NCC[N+](C)(C)C)c1`, the growth with NCI-H23 lung is 83.1%; with NCI-H322M lung, 102%; in the assay on HOP-62 NSCLC, 62.9%; with NCI-H460 lung it was 57.9%; in the assay on NCI-H522 lung it was 80.8%; in the assay on A549/ATCC NSCLC, 90.9%. In addition, the growth with 786-0 renal is 80.8%.
Regarding `COc1ccc(-n2c(SCc3cc(OC)c(OC)c(OC)c3)nc3ccc(C)cc3c2=O)c(OC)c1`, the growth is 17.8% in the assay with NCI-H23 lung; 28% with NCI-H322M lung; 47.4% in the assay with HOP-62 NSCLC; 4.59% (active) in the assay with NCI-H460 lung; 22.7% in the assay with HOP-92 NSCLC; 19% in the assay on A549/ATCC NSCLC. In addition, the values for the growth in the assay on 786-0 renal and with COLO 205 colon were 29.6% and -4.21% (active), respectively.
For the compound `Cc1cc(=O)oc2c1ccc1oc(C(=O)c3ccccc3)c(C)c12`, the growth was 82.1% in the assay on NCI-H23 lung; 112% in the assay with NCI-H322M lung; 115% with HOP-62 NSCLC; 85% in the assay on NCI-H460 lung; 105% with HOP-92 NSCLC; 93.8% in the assay on A549/ATCC NSCLC. In addition, the growth in the assay with 786-0 renal is 99.5%; in the assay with COLO 205 colon it was 93.5%.
Consider `Nc1cccc2c(=S)c3ccccc3[nH]c12`, for which the growth was 95.9% in the assay with NCI-H23 lung; 92.1% in the assay on NCI-H322M lung; 82.7% in the assay with HOP-62 NSCLC; 95.7% in the assay with NCI-H460 lung; 98.4% in the assay on HOP-92 NSCLC; 108% with A549/ATCC NSCLC. Besides, the growth is 106% in the assay on 786-0 renal and 114% with COLO 205 colon.
In the case of `COc1cc(CNCCCN2C(=O)c3ccc4c5c(ccc(c35)C2=O)C(=O)N(CCCNCc2cc(OC)c(OC)c(OC)c2)C4=O)cc(OC)c1OC`, the growth with NCI-H23 lung was -74.8% (active); in the assay with NCI-H322M lung it was -24.2% (active); with HOP-62 NSCLC, -81.4% (active); in the assay on NCI-H460 lung, -75% (active); with NCI-H522 lung, -80.7% (active); in the assay with A549/ATCC NSCLC, -84.8% (active). Also, the growth in the assay with 786-0 renal was -30% (active); with COLO 205 colon, -92.6% (active).
For `CC(C)(C)[Si](C)(C)OC1[C@@H](CNC(=O)NC(=O)CCl)O[C@@H](n2cnc3c(N)ncnc32)[C@H]1O[Si](C)(C)C(C)(C)C` (some centres undefined), the growth is -72.4% (active) in the assay with NCI-H23 lung; 111% with NCI-H322M lung; -60.1% (active) in the assay on HOP-62 NSCLC; -82.4% (active) in the assay on NCI-H460 lung; -79.2% (active) in the assay on HOP-92 NSCLC; -22.3% (active) with A549/ATCC NSCLC. Besides, the growth in the assay on 786-0 renal is -55.4% (active); in the assay with COLO 205 colon, -16.8% (active).
For the compound `Cc1ccccc1-c1cc(-c2ccc(Br)s2)[nH]c(=O)c1C#N`, the growth with NCI-H23 lung is 96.8%; with NCI-H322M lung, 97.9%; with HOP-62 NSCLC, 104%; in the assay with NCI-H460 lung it was 106%; in the assay with NCI-H522 lung it was 93.4%; with A549/ATCC NSCLC, 107%. In addition, in the assay with 786-0 renal, the growth is 97.6%.
Consider `COc1cc(-c2ccc3cc(OC)c(OC)c(OC)c3c2)cc(OC)c1OC`, for which the growth with NCI-H23 lung was 65.4%; in the assay on NCI-H322M lung, 78.7%; with HOP-62 NSCLC it was 61.3%; with NCI-H460 lung, 60.3%; in the assay with NCI-H522 lung it was 34%; in the assay on A549/ATCC NSCLC, 50.8%. For the same compound, the growth with 786-0 renal was 84%; in the assay with COLO 205 colon it was 54.7%.
For `CCN1CCN(c2ccc(Nc3ncc4ccc5ncn(C(C)C)c5c4n3)nc2)CC1`, the growth was -26.1% (active) in the assay on NCI-H23 lung; 1.51% (active) in the assay on NCI-H322M lung; -7.69% (active) in the assay on HOP-62 NSCLC; -30.3% (active) in the assay on NCI-H460 lung; 13.9% with HOP-92 NSCLC; 9.87% (active) in the assay with A549/ATCC NSCLC. The growth in the assay on 786-0 renal is 9.21% (active); in the assay on COLO 205 colon, -40.4% (active).
